# Bioassay records: PubChem, National Center for Advancing Translational Sciences (NCATS)
# Marburg entry = blocks Marburg virus binding or cell entry; Marburg virus pseudotype entry/binding inhibition, cell-based; Potency, µM (highest dose often 49.2 µM), for the others: top-dose activity change, negative = inhibition, most hits filed as inhibitors; actives 6.5% (n = 18,000)
# Lassa entry = inhibitors of Lassa virus binding or entry into cells. Lassa virus pseudotyped entry inhibition, cell-based qHTS. Potency, µM (titrated, usually from 49.2 µM), inactives show top-dose activity change, negative = inhibition, hits mostly inhibitors. actives 4.1% (n = 18,000). AID 720533
# * = called active by the depositor; u = inconclusive; x = no result shown; ! = not confirmed by another sample; [ ] = remark or other dose. Hits are enriched below; roughly 7.1% of the tested compounds scored in any of these assays. The call rests on the fitted dose curve; tested in HEK293 cells. On the % scale 0 is the no-effect control and ±100 the full control effect; potency means the concentration at half of the fitted maximal effect.
SMILES,Marburg entry,Lassa entry
CCCCN1CCC[C@@H]1CNC(=O)c1cc(C#N)c2ccccc2c1OC,14µM*,u
CCN(CC)CCC[C@H](C)Nc1ccnc2cc(Cl)ccc12,-22%[17.8 µM],24%[17.8 µM]
COC(=O)[C@]12CCC(C)(C)C[C@H]1[C@H]1C(=O)C=C3[C@@]4(C)C=C(C#N)C(=O)C(C)(C)[C@@H]4CC[C@@]3(C)[C@]1(C)CC2,3.2µM*,3.5µM*
C=CCN1CCC2(C)c3cc(O)ccc3CC1C2C (centres undefined),u,1%
CCC(Oc1ccc(Cl)cc1)C(=O)OC1CC2CCC(C1)N2C (centres undefined),6.3µM*,u
N=c1ccn2c(n1)OCC1C2O[C@@H](O)[C@H]1O (some centres undefined),14µM*,u
CN1CCC(=C2c3ccccc3CCc3cccnc32)CC1,-25%,-5%
C=CCN1[C@@H](CC(C)C)COc2c(Cl)cccc2S1(=O)=O,-9%,19%
COC(=O)[C@@H]1C[C@H](NC(=O)c2ccccn2)CN1Cc1cccc2ccccc12,1%,-2%
O=c1c(O)c(-c2ccc(O)c(O)c2)oc2c(O)c(O)cc(O)c12,u,8%
COC(=O)C1=C(C)NC(C)=C(C(=O)O[C@H]2CCN(Cc3ccccc3)C2)[C@H]1c1cccc([N+](=O)[O-])c1,22µM*,u
CC[C@H](C(=O)[C@H](C)[C@H](O)[C@H](C)CCc1ccc(C)c(O)c1C(=O)O)[C@H]1O[C@](CC)([C@@H]2CC[C@@](O)(CC)[C@H](C)O2)C[C@H]1C,2.8µM*,u
CCc1cn([C@H]2C[C@H](O)[C@@H](CO)O2)c(=O)[nH]c1=O,-9%,5%
COC(=O)C1=C(C)N(Cc2ccccc2)C(=O)NC1c1cccc(F)c1 (centres undefined),3%[8.59 µM],9%[8.59 µM]
Oc1ccc(C2Oc3cc(O)cc(O)c3CC2O)cc1 (centres undefined),-4%,-4%
CCCCC/C=C\C/C=C\C/C=C\C/C=C\CCCC(=O)NCC(=O)O,-56%,u
COCc1ccc(CN2CCOc3c(O)cc(-c4cc(C)c5ccc(F)cc5n4)cc3C2)o1,0%,u
CN1CCC(CN2c3ccccc3Sc3ccccc32)C1 (centres undefined),10µM*,16µM*
COc1ccc(-c2oc3cc(OC)c(OC(C)=O)c(OC)c3c(=O)c2OC)cc1OC(C)=O,1%,0.32µM*
CN(CCOc1ccc(NS(C)(=O)=O)cc1)CCc1ccc(NS(C)(=O)=O)cc1,6%,-3%
COC(=O)[C@H]1C(OC)[C@@H](OC(=O)c2cc(OC)c(OC)c(OC)c2)C[C@@H]2CN3CCc4c([nH]c5cc(OC)ccc45)[C@H]3C[C@H]21 (some centres undefined),-6%,1%
O=C(NC(NC(=S)Nc1ccc(F)c([N+](=O)[O-])c1)C(Cl)(Cl)Cl)C(c1ccccc1)c1ccccc1 (centres undefined),11µM*,11µM*
O=C(c1ccccc1)[C@@H]1O[C@@H]1c1ccccc1,41%[8.59 µM],-19%[8.59 µM]
C[C@]12CC[C@@H]3c4ccc(O)cc4CC[C@H]3[C@@H]1CCC2=O,16%,32µM*!
CO[C@@H]1[C@@H](OC)[C@H](C)[C@@](O)(CC(=O)O)O[C@H]1[C@H](C)[C@H]1O[C@@]2(CC[C@@](C)([C@H]3CC[C@@](C)([C@@H]4O[C@@H]([C@H]5O[C@](C)(O)[C@H](C)C[C@@H]5C)C[C@@H]4OC4C[C@H](OC)[C@@H](OC)[C@H](C)O4)O3)O2)C[C@H](O)[C@H]1C (some centres undefined),u,1µM*
SMILES,Marburg entry,Lassa entry
COC[C@@H]1N[S+](=O)([O-])c2ccc(Br)cc2O[C@@H]1c1ccccc1,-7%,-8%
COc1ccc([C@]23Cc4cc(C#N)ccc4[C@H](O2)c2c(cc(C)n(-c4ccccc4)c2=O)O3)cc1,2%[8.59 µM],12%[8.59 µM]
CCN(CC)CCCC(C)Nc1c2ccc(Cl)cc2nc2ccc(OC)cc12 (centres undefined),1.1µM*,u
COc1cc(CN2CCN(CCCSc3cc(C(C)(C)C)c(O)c(C(C)(C)C)c3)CC2)cc(OC)c1OC,2.8µM*,20µM*
CCCCCc1cc(O)c2c(c1)OC(C)(C)c1ccc(C)cc1-2,u,32µM*
COC(=O)[C@@H]1CC[C@H](C)[C@@H](c2ccc(C)cc2)N1C(=O)c1ccc(C=NO[C@@H](C)c2cc(-c3c(C)cc(C)cc3C)no2)cc1,6%[8.59 µM],10%[8.59 µM]
C#CCN1C(=O)C2(CC(C)=C[C@@H](C)O2)c2c(Br)cccc21 (some centres undefined),46%[8.59 µM],34%[8.59 µM]
O=[S+]1([O-])N[C@@H]2Cc3ccccc3[C@@H]2Oc2cc(Br)ccc21,-15%,-16%
COc1cc([C@@H]2c3cc4c(cc3[C@@H](O[C@@H]3O[C@@H]5CO[C@@H](C)O[C@H]5[C@H](O)[C@H]3O)[C@H]3COC(=O)[C@H]23)OCO4)cc(OC)c1O,u,1.1µM*
C#CCCCON=C1C[C@@H](O)[C@@H](O)[C@@H]2[C@H]3C(=O)N(C(C)(C)C)C(=O)[C@@H]3CC[C@H]12,12%[8.59 µM],4%[8.59 µM]
COc1c2c(cc3c1OCO3)C13C=CC(OC)CC1N(C2)CC3O (centres undefined),5%,2%
N#Cc1cccc(Nc2ncc(-c3ccccc3)o2)c1,19%,2%
CC1=CC[C@@H](COc2ccccc2)O[C@@]2(C1)C(=O)N(Cc1ccc(Br)cc1)c1ccccc12,25%[8.59 µM],-25%[8.59 µM]
Cc1cc(C)n(-c2cccc(C(=O)NCC3Cc4cccc(-c5ccccn5)c4O3)c2)n1 (centres undefined),-3%,-1%
CCCC=CC1C(=O)[C@@H]2O[C@H]2C2(OCC(CC)(CC)CO2)C1CO (some centres undefined),-11%[8.59 µM],0%[8.59 µM]
O=C1CC[C@@]2(O)[C@H]3Cc4ccc(O)c5c4[C@@]2(CCN3CC2CC2)[C@H]1O5,-28%,2%
COC(=O)c1ccc(CN2C(=O)C3(CC(C)=C[C@@H](C)O3)c3c(Br)cccc32)cc1 (some centres undefined),26%[8.59 µM],-7%[8.59 µM]
O=C1C=CC(=C(c2ccc(O)cc2)c2ccc(O)cc2)C=C1,13µM*,8.9µM*
C=C[C@]1(C)C[C@@H](OC(=O)CO)[C@]2(C)[C@H](C)CC[C@]3(CCC(=O)[C@H]32)[C@@H](C)[C@@H]1O,0%,-9%
O=C1N(Cc2ccc(F)cc2)c2ccccc2[C@@]12O[C@H](COc1ccccc1)CC1CCCC12 (some centres undefined),106%[8.59 µM],41%[8.59 µM]
COc1ccc(CN2CCC3(CC2)c2ccccc2[C@@H](NC(=O)c2ccccc2OC)[C@@H]3O)cc1O,-22%,-2%
CC(=O)N[C@@H](C=O)[C@H](O)[C@H](O)[C@@H](O)CO,-8%,-1%
COc1ccccc1-c1nc(NCc2cnc(C)cn2)c2ccccc2n1,3%,12%
CN(C)[C@H]1CCN([C@H]2C[S+](=O)([O-])N[C@H]2COCc2ccccc2)C1,22%,1%
CC1(C)CCC2=C(O1)c1ccccc1C(=O)C2=O,11µM*,7.1µM*
SMILES,Marburg entry,Lassa entry
COc1ccc(C[C@H](N)C(=O)N[C@H]2[C@@H](O)[C@H](n3cnc4c(N(C)C)ncnc43)O[C@@H]2CO)cc1,4µM*,4.5µM*
CCOC(=O)[C@@H]1CSCCS(=O)(=O)N1C(=O)c1ccc(Br)cc1,13%,10%
CS(=O)(=O)Nc1cccc(-c2nc(N3CCNCC3)c3ccccc3n2)c1,u,15%
Cc1cccc(CNc2nc(-c3ccccc3CN(C)C)nc3ccccc23)c1,11µM*,u
CC(=O)N[C@@H](CC(=O)N[C@@H](CCC(=O)O)C(=O)O)C(=O)O,3%,5%
O=C(O)/C=C\C(=O)O,-13%,-4%
O=C(OCCN1CCCCC1)C(O)(c1ccccc1)c1ccccc1,-14%,-17%
CCN1C(=O)[C@@H]2[C@H]3[C@H](O)[C@H](O)CC(=NO[C@@H](C)c4cc(-c5c(C)cc(C)cc5C)no4)[C@@H]3CC[C@H]2C1=O,-13%[8.59 µM],-2%[8.59 µM]
CCOC(=O)CCN1C(=O)[C@@H]2[C@H]3[C@H](O)[C@H](O)CC(=NNC(=O)OCc4ccccc4)[C@@H]3CC[C@H]2C1=O,29%[8.59 µM],x
Oc1ccc2c3c1O[C@H]1c4[nH]c5ccccc5c4C[C@]4(O)[C@H](C2)N(CC2CC2)CC[C@@]314,22µM*,u
COC(=O)C1=C(C)N(CC2CC2)C(=NCCc2cccnc2)NC1c1ccccc1 (centres undefined),4%[8.59 µM],0%[8.59 µM]
CC(C)CON=C1C[C@@H](O)[C@@H](O)[C@@H]2[C@H]3C(=O)N(C4CCCCC4)C(=O)[C@@H]3CC[C@H]12,u,31%[8.59 µM]
COc1cc(-c2ccc(-[n+]3nc(-c4ccccc4)nn3-c3ccc([N+](=O)[O-])cc3)c(OC)c2)ccc1-[n+]1nc(-c2ccccc2)nn1-c1ccc([N+](=O)[O-])cc1,14µM*,14µM*
COc1cc(N2CCN(C(C)C)CC2)ccc1Nc1nc(Nc2cccc(F)c2C(=O)O)c2cc[nH]c2n1,-21%,-4%
